# In the library only some 1.1% were active in any assay of this set; here they are far more common.
# SRC1 inh – human NCOA1 inhibition | hit rate 0.12% among 360,000 | HEK293 GAL4-SRC1 luciferase reporter, luminescence | inhibition, % at 3.6 µM;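 active means inhibition above the campaign mean plus 3 SD, with each screening campaign given its own cutoff, cut at about 60% in these data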;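 further: 0% = DMSO treated cells and 100% = gossypol at 36 µM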
# LRH-1 inv ag – suppresses constitutive activity of human LRH-1. O00482. HEK293T StAR-luciferase reporter, LRH-1 transfected, 24 h. inhibition, % at 3.6 µM. hit rate 0.13% among 360,000. AID 602396;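 active means inhibition above the mean inhibition of all tested compounds plus 3 SD, cut at about 73% in these data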;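 further: 0% = DMSO wells and 100% = reporter-only cells lacking LRH-1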
# NCOA3 inh – inhibitors of human steroid receptor coactivator 3 (SRC3); inhibition, % at 3.6 µM; Q9Y6Q9; HEK293 GAL4-SRC3 luciferase reporter, luminescence; hit rate 0.17% among 360,000;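 active means inhibition above a per-campaign cutoff, the mean of all compounds plus 3 SD, cut at about 60% in these data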;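 further: 0% = DMSO-treated cells and 100% = gossypol-treated cells at 36 µM; higher means less SRC3-driven luciferase light from the GAL4 reporter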
# Target sequence (Q9Y6Q9 whole entry, looked up, the tested form may be a part): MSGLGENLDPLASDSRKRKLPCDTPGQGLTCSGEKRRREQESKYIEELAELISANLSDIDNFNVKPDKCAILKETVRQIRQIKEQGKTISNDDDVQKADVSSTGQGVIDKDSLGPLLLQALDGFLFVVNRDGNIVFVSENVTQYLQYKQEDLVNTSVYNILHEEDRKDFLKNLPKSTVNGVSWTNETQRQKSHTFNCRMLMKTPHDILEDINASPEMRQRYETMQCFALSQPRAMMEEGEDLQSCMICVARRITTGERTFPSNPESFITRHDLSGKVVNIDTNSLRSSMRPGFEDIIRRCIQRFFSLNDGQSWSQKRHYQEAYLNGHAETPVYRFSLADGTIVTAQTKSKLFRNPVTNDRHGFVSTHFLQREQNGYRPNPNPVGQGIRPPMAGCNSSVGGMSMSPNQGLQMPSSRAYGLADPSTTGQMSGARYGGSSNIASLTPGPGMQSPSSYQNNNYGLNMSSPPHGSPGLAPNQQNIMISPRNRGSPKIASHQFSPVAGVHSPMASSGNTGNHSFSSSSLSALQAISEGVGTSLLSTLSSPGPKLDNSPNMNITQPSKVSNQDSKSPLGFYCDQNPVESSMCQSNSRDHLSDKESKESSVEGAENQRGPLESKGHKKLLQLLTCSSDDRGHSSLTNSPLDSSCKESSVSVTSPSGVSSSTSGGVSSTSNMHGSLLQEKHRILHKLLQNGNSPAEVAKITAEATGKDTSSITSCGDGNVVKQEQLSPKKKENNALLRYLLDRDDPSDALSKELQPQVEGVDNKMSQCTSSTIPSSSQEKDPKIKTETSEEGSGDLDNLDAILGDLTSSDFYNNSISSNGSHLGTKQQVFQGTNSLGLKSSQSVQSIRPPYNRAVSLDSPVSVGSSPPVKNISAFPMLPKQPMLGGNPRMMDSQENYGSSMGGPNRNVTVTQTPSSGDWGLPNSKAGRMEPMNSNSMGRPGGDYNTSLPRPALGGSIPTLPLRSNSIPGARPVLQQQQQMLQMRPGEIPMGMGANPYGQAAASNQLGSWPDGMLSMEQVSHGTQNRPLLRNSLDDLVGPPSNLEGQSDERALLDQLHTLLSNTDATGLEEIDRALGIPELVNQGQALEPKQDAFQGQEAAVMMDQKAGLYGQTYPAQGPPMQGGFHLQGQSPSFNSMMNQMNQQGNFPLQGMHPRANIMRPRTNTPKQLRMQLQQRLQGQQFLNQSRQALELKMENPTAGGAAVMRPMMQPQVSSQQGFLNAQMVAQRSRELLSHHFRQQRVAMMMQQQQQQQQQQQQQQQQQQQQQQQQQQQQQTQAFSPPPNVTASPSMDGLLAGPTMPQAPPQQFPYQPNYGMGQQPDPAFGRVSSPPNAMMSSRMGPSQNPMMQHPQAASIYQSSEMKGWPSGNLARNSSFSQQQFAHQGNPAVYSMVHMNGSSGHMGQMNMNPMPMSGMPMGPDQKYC
# Shn3 3UTR inh – Schnurri-3 reporter inhibition in Clone20 osteoblasts | inhibition, % at 12.5 µM | hit rate 0.52% among 360,000 | Clone20 osteoblast Shn3 3'UTR firefly luciferase, 24 h;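 active means mean inhibition of at least 75% with every replicate also reaching 75%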;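 further: 0% = median of neutral control wells and 100% = pilot-screen positive control compound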
# SRC2 inh – human SRC2 (NCOA2) inhibition; HEK293 GAL4-SRC2 luciferase reporter, luminescence; hit rate 0.17% among 370,000; inhibition, % at 9 µM; Q15596;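 active means inhibition above the mean inhibition of all tested compounds plus 3 SD, set per campaign, cut at about 52% in these data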;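 further: 0% = DMSO treated cells and 100% = cells given Gossypol at 36 µM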
# Gli-Sufu block – antagonists of Gli-Sufu signaling; inhibition, % at 5 µM; hit rate 0.74% among 340,000; Sufu-KO-LIGHT fibroblasts, Gli luciferase reporter luminescence;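 active means inhibition above about 55%, limit read from the data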;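 further: 0% = DMSO-treated cells and 100% = wells with medium but no cells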
# * marks the source's active call; other numbers are inactive results; ? = inconclusive; nt = no result given; ! = a repeat was not active.
SMILES,SRC1 inh,LRH-1 inv ag,NCOA3 inh,Shn3 3UTR inh,SRC2 inh,Gli-Sufu block
C=CCN(C(=O)[C@@H](C)[C@@H](O)c1ccc2ccccc2c1)c1ccccc1,nt,nt,nt,nt,-27,nt
CCCCCCCCCCCCCCCC(O)C[N+](C)(C)CCO (stereo unspecified),4,9,4,29,8,9
CCCCCCCCN1C(=O)[C@@H](CC(=O)N2CCCC2)C[C@@]2(C(=O)OC)C1=C[C@H](COCc1ccccc1)O[C@@H]2C,nt,nt,nt,nt,1,nt
Cc1cc(C)nc(-n2nc(C)cc2Nc2ccccc2)n1,6,75*,-9,12,-6,2
O=C(Nc1nc(-c2ccccn2)cs1)c1ccc(F)c(S(=O)(=O)N2CCOCC2)c1,7,35,46,94*,24,48
COC(=O)[C@]12C[C@H](CC(=O)NCCCCc3ccccc3)C(=O)N(CCc3ccc(OC)c(OC)c3)C1=C[C@H](C(C)C)O[C@@H]2C1CC1,nt,nt,nt,nt,-14,nt
O=C(O)c1ccccc1C(=O)Nc1ccc(Oc2cccc3ccccc23)cc1,56,62,71*,6,89*,12
COc1cccc(NC(=O)NC2CCCCN(Cc3ccc(C)cc3)C2=O)c1 (stereo unspecified),nt,nt,nt,nt,9,nt
Cc1cc(Nc2ccccc2)n(-c2ccccc2)n1,1,11,5,-12,-13,-2
Cc1nnc(SCC(=O)N2CCC(c3noc4ccc(F)cc34)CC2)s1,62*,21,63*,28,46,-5
Cc1cc(Cl)n2c(nc3cc(F)c(F)cc32)c1C#N,2,26,-3,96*,26,62*
CCc1ccc(-c2nc(CN3CCC(C(=O)NCc4ccc(F)cc4)CC3)c(C)o2)cc1,2,-5,-6,33,-10,93*
NC1=C(Cl)C(=O)c2ccc(S(N)(=O)=O)cc2C1=O,90*,95*,90*,98*,80*,89*
O=C1C(=O)c2c(ccc3ccccc23)-c2ccccc21,-14,10,-33,96*,-22,-8
CC1CCCC(CC(N)=O)CC1 (stereo unspecified),7,-11,-6,94*,-4,-3
COc1ccc(S(=O)(=O)N2CCN(C(=O)c3cc(-c4ccc(Br)cc4)n[nH]3)CC2)cc1OC,-28,1,15,91*,33,25
Oc1cccc2cc(Nc3ccccc3)cnc12,57,90*,69*,95*,14,nt
CCOC(=O)c1c(C)[nH]c(C(=O)COC(=O)[C@H](C)N2C(=O)C3CCCCC3C2=O)c1C (stereo partly specified),-12,-19,-10,93*,-32,1
CCOC(=O)c1c(C)oc2ccc(O)c(CN(C)C)c12,-28,-15,3,-16,-7,0
COc1ccc(-n2sc3c(c2=S)-c2cc(OC)ccc2NC3(C)C)cc1,6,-24,3,-13,1,6
CCCCC(=O)NC(c1cccc([N+](=O)[O-])c1)c1ccc2cccnc2c1O (stereo unspecified),25,11,22,89*,44,62*
Cc1ccc(-c2ccc(/C=C3\C(=O)ON=C3c3ccccc3)o2)c([N+](=O)[O-])c1,-18,-15,3,91*,4,-3
C=C(C)/C=C1/CN(Cc2ccc3c(c2)OCO3)C(=N)N1C(=O)OCc1ccccc1,nt,nt,nt,nt,15,nt
COC(=O)C1CN(Cc2cn(Cc3ccc(OC)cc3)nn2)CCS(=O)(=O)N1Cc1ccc(F)cc1 (stereo unspecified),nt,nt,nt,nt,0,nt
COc1ccccc1NC(=O)NCc1ccco1,-16,5,12,28,16,-3
SMILES,SRC1 inh,LRH-1 inv ag,NCOA3 inh,Shn3 3UTR inh,SRC2 inh,Gli-Sufu block
C=CCSc1nc2ccccc2n1C(=O)/C=C/c1ccc(OC)c(OC)c1,-14,7,-2,98*,-3,12
COc1cc(C=c2c3ccccc3n3c2cc(-c2ccccc2)[n+]3C)cc(OC)c1OC,-9,10,13,0,-3,14
CCCCCCCCCn1ccc(=N)cc1,52,84*,68*,59,31,89*
C/C(=N\NC(=O)c1ccccc1[N+](=O)[O-])c1c(O)cc(C)oc1=O,-8,3,24,5,-2,-1
Cc1c(Cl)sn(-c2ccc(Cl)cc2)c1=O,-19,-8,10,91*,45,17
Oc1[nH]c2ccccc2c1N=NC(=S)N1CCOCC1,4,60,27,nt,nt,63*
COc1ccc(S[C@]2(C(=O)N3CCCC3)CC(=O)N(C(=O)/C=C/c3ccccc3)[C@@H]2c2ccc(OC)cc2)cc1,nt,nt,nt,nt,5,nt
CCCCCCCCCCOC(=O)Cn1c(COc2ccccc2C)[n+](C)c2ccccc21,30,41,15,?,nt,85*
O=[N+]([O-])c1ccc(Nc2nc(N/N=C/c3cccc(F)c3)nc(N3CCCC3)n2)cc1,-5,-15,16,49,12,7
Cc1ccc(CNC(=O)c2cc(-c3ccccc3C)nn2CC2CC(c3cccnc3)=NO2)cc1 (stereo unspecified),-9,9,11,92*,-6,4
COC(=O)[C@]12C[C@H](CC(=O)N3CCOCC3)C(=O)N(Cc3ccco3)C1=C[C@H](C(C)C)O[C@@H]2C1CC1,nt,nt,nt,nt,-9,nt
Nc1c(C(=O)NCC(O)c2ccccc2)cnn1-c1ccccc1 (stereo unspecified),nt,nt,nt,nt,-27,nt
COC1C=CC=C(C)C(=O)NC2=CC(=O)C(N)=C(CC(C)CC(OC)C(O)C(C)C=C(C)C1OC(N)=O)C2=O (stereo unspecified),72*,86*,75*,87*,19,69*
CCN1C(=O)C(=Cc2cccc(OC)c2Oc2ccc([N+](=O)[O-])cc2[N+](=O)[O-])SC1=S,7,15,4,99*,12,17
CCC1C/C(=C\c2cccnc2)C(=O)/C(=C/c2cccnc2)C1 (stereo unspecified),-394,52,45,40,92*,-3
O=C1C(Cl)=C(N2CCC(C(=O)O)CC2)C(=O)c2ccccc21,-17,23,-6,-8,nt,3
O=C(CCCc1ccccc1)NC1CC1,-7,-9,11,-12,-9,-11
Cc1cc(SCC(=O)N/N=C/c2ccc(O)cc2O)c(C)cc1Br,21,16,41,93*,18,9
COc1cccc2c1C(CO)N1C(C#N)C3CC(C(=O)O)C(C1C2)N3C (stereo unspecified),87*,102*,86*,-94,55*,-20
Cc1cc(C(=O)N/N=C/c2c(CO)cnc(C)c2O)c2ccccc2n1,-27,18,8,10,2,-4
Cc1cc(C(=O)CN2C(=O)c3ccccc3S2(=O)=O)c(C)n1-c1ccccc1,-12,-10,-5,61,41,15
Clc1ccccc1C1=Nn2c(nnc2-c2ccncc2)SC1,58,31,66*,0,54*,-8

# High-throughput results (PubChem BioAssay)
